Pf Dd2 inh: Plasmodium falciparum Dd2 growth inhibition; Potency, µM (series often up to 28.9 µM), without a hit: at the top dose activity, negative = inhibition, actives largely listed as inhibitors; P. falciparum Dd2 growth, SYBR Green, 72 h; 120,000 tested, 4.3% active; active means well fitted inhibition curve with a large enough effect;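 further: plate controls were DMSO vehicle for no effect and reference drug for full effect; nearly all actives have a fitted effect of over 65% in size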
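Infected erythrocytes (Dd2, 0.3% parasitemia, 2.5% hematocrit final) are added to compound in RPMI-1640/Albumax II medium, grown 72 h at 37C in low oxygen, then lysed with saponin/Triton-X containing SYBR Green and read by fluorescence.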
Numbers without * were called inactive; i = inactive; [ ] = remark or other dose. This is one part of a sample in which hits are shown more often than they occur. Potency means the concentration at half of the fitted maximal effect.

SMILES	Pf Dd2 inh
CN(CC1CCOC1)S(=O)(=O)c1ccc(Cl)cc1 (stereo unspecified)	2%[5.79 µM]
CN1CCN(c2ncnc3sc4c(c23)CCN(Cc2ccco2)C4)CC1	11µM*
COc1ccc([N+](=O)[O-])cc1NC(c1nnc(-c2ccccc2)o1)c1ccccc1F (stereo unspecified)	13µM*
Clc1ccccc1-c1nc(Nc2ccccc2)nc2ccc(Br)cc12	-17%
Cc1ccc(C)c(CN2CCC(CNC(=O)c3cc4ccc5cccnc5c4[nH]3)CC2)c1	2.8µM*
O=c1c2ccccc2n(Cc2c(F)cccc2Cl)c(=O)n1Cc1ccccc1	-2%
CCC1C(=O)N(C)CCN1C(=O)c1coc(COc2ccc3c(c2)OCO3)n1 (stereo unspecified)	-15%
Cc1ccc(CNC(=O)CN2C(=O)C3(SCC(=O)N3c3ccc(F)cc3)c3ccccc32)cc1 (stereo unspecified)	-18%
CCOc1cc(-c2nnc(SCC(=O)NCc3ccc(C)cc3)nc2-c2ccc(OC)c(OCC)c2)ccc1OC	13%
CCCc1cc(C(=O)N2CC[C@H]3CNC[C@H]32)n(C)n1	20%
CC(C)CC(=O)N1CCC2(C1)C(=O)N(C)c1ccccc12 (stereo unspecified)	4%
Cc1ccc(-c2nc3cccc(C)n3c2Nc2ccc3c(c2)OCO3)o1	-17%
CCc1ccc(S(=O)(=O)c2cn(C)c3cc(N4CCN(CC)CC4)c(F)cc3c2=O)cc1	260%[5.79 µM]
COc1ccc(Nc2cnc3ccc(-c4ccccc4)nn23)cc1	5.6µM*
CCCCc1nc2cc(C(=O)N(C)Cc3ccc4nonc4c3)ccc2o1	i
COc1ccc(-c2nn(-c3ccccc3)cc2C(=O)Nc2ccccc2OC)cc1	i
COc1ccc(-c2ccc3nnc(CNC(=O)C(C)Oc4ccccc4)n3n2)cc1 (stereo unspecified)	i
COC(=O)c1ccc2nc(CO[C@H]3CN(Cc4cccnc4)C[C@H]3F)[nH]c2c1	-21%[44.1 µM]
CCN(CC)c1ccc(C(=O)Nc2ccc3nc(N(CC)CC)cc(C)c3c2)cc1	-18%
COCCNC(=O)C[C@@H]1c2nc(NC(=O)c3ccnc(Cl)c3)sc2C[C@@H]2[C@](C)(CO)[C@H](O)CC[C@]21C	-21%
CN(CC1CCOCC1)S(=O)(=O)c1ccc(Cl)s1	-17%
O=C(c1ccc(Cn2ccnc2)o1)N1CCCn2nc(CO)cc2C1	-14%
CC(C)CCN1C(=O)CC[C@]2(C(=O)NCCc3cccnc3)CCCC[C@@H]12	i
O=C(COc1ccccc1)N[C@H]1CO[C@H]2[C@@H]1OC[C@H]2OC(=O)Nc1cccc2ccccc12	i
CCc1ccc(C2=CC(c3cccc(OC)c3OC)n3c(nc4ccccc43)N2)cc1 (stereo unspecified)	8.9µM*
SMILES	Pf Dd2 inh
CN(Cc1cn(C)c2ccccc12)C1CCc2nn(CC3CC3)c(=O)n2CC1 (stereo unspecified)	5µM*
COCc1cc(C[C@@H]2CC[C@H](O)[C@@H](CNC3CCN(C(C)=O)CC3)O2)no1	-5%[44.1 µM]
CCOc1cc(CNc2ccc(O)cc2)cc(Cl)c1OCc1ccccc1	13µM*
CS(=O)(=O)c1ncc(Cl)c(C(=O)Nc2c(C(=O)Nc3ccccc3)oc3ccccc23)n1	i
Cc1ccc(S(=O)(=O)c2cn(Cc3ccccc3)c3cc(N4CCCC4)c(F)cc3c2=O)cc1	6.3µM*
COc1ccc2c(CNCc3ccc(Cl)cc3)c(C(=O)O)n(Cc3ccccc3C)c2c1	11µM*
COCCN1CC(CO)C2(CCN(Cc3cccc(C#N)c3)CC2)C1 (stereo unspecified)	-7%
NCCc1cccc(CN2CCCC(COc3ccccc3F)C2)c1 (stereo unspecified)	2µM*
NC(=O)C1=NO[C@@H]2CN(CC3CCCCC3)C[C@H]12	25%[44.1 µM]
CCOc1ccccc1C1NC(=O)N(CC(=O)Nc2cccc(F)c2)C2=C1C(=O)OC2 (stereo unspecified)	-24%
COc1cccc(Nc2csc(CN3CCCC(C)(NC(C)=O)C3)c2)c1 (stereo unspecified)	7.9µM*
CC(C)C[C@@H]1N[C@H](C(=O)O)Cc2cn(CC3CCC3)c3cccc1c23	i
O=C(Nc1ccc(-c2nnc3n2CCCC3)cc1)C1CCCCC1	-27%
Cc1cnc(C(=O)N2CCc3nnc([C@@H]4C[C@@H](O)CN4C)n3CC2)cn1	8%
COc1ncccc1-c1nc(-c2c(C)noc2C)cc2c1cc(C)n2CCN(C)C	i
O=C(Cc1cccc(F)c1)NCCC1CCN(C(=O)Nc2ccc(F)cc2F)CC1	-18%
O=S(=O)(c1cccc(C(F)(F)F)c1)N1CCC(n2cnnc2C2CC2)CC1	12%
COc1cccc(N2C(=O)NC(=NC3CCCCC3)C23CCN([S+](=O)([O-])c2cccs2)C3)c1 (stereo unspecified)	-10%
O=C(Nc1cccc(-c2ccco2)c1)C1CCN(Cc2ccc(CO)o2)CC1	-25%
O=Cc1cccc(N2CCN([S+](=O)([O-])C3CC3)CC2=O)c1	-18%
Cc1ccccc1CN1CCCC(CCNS(=O)(=O)C2CC2)C1 (stereo unspecified)	10µM*
COc1ccc(-c2nc3ccc(C)cn3c2Nc2ccc3c(c2)OCO3)cc1	17%
Cc1cc(C)cc(C(=O)NC2CCN(c3cc(-c4ccccc4)[nH]n3)C2)c1 (stereo unspecified)	i
CCCCOC(=O)C1=CN(Cc2ccccc2)S(=O)(=O)N=C1C	-5%
Cc1cc(N2CCN(Cc3cc4n(n3)CCNC4)CC2)n2ncnc2n1	9%
SMILES	Pf Dd2 inh
O=C(c1ccccc1)N1CC[C@H](c2nc3ccc(F)cc3[nH]2)C1	-9%[44.1 µM]
CC(=O)N1CCN(C(=O)C[C@@H]2CCNC[C@@H]2Cc2cc(-c3ccccc3)on2)CC1	i
O=C(c1ccccc1F)N1CCc2nc(C3CC3)nc(-c3ccc(Cl)cc3)c2C1	-29%
COC1C(=O)N(c2cccc(F)c2)C12CCN(S(=O)(=O)c1ccccc1C)CC2 (stereo unspecified)	13µM*
COc1ccc(CN(C(=O)c2ccco2)c2ccc(CC(=O)NC(C)C)cc2)cc1	i
O=C(Nc1ccccc1)O[C@@H]1CO[C@H]2[C@@H]1OC[C@@H]2n1nnnc1Sc1ccccc1	-37%[44.1 µM]
CCc1noc(-c2ccn3c(CNC(=O)Cc4ccc(C)cc4)nnc3c2)n1	i
CCOc1ccc(CN(CCc2ccc3c(c2)OCO3)Cc2cccc(Br)c2)cc1	3%
CN1C(=O)c2cccn2CC1CNC(=O)c1ccoc1 (stereo unspecified)	17%
COc1ccc(S(=O)(=O)N(CC(=O)N2CCc3ccccc3C2)c2ccc(C)cc2)cc1	-21%
O=C(c1cccs1)N1CCCC1c1nc(C2CCOCC2)no1 (stereo unspecified)	-15%
O=C(Cn1cccc1-c1nc(-c2ccccc2)no1)Nc1ccccc1Cl	13%
COc1ccc(S(=O)(=O)c2cn(C)c3ccc(C)cc3c2=O)cc1	21%
CCN(CC)CCCNC(=O)CN1C(=O)COc2ccc(S(=O)(=O)N3CCC(C)CC3)cc21	6%
C[C@@H](NC(=O)C[C@@H]1c2nc(NC(=O)CC(C)(C)C)sc2C[C@@H]2[C@](C)(CO)[C@H](O)CC[C@]21C)c1ccccc1	11µM*
N#Cc1cccc(-c2cn3c(n2)N(C(=O)c2cccc(F)c2)CCC3)c1	-14%
Cc1noc(-c2cccc(OC3CN(C(=O)c4cccn4C)C3)c2)n1	8%[5.79 µM]

From PubChem BioAssay
